Inconclusive results are not listed. Calls of active or inactive are those of the source. Calls follow the shape of the dose curve; as a rule, active = well fitted cell-killing curve with a large enough effect; inconclusive = small, poorly fitted or top-dose-only effect; inactive = flat fitted curve, though single readings scatter.
Test: Cellular viability qHTS for adrenocortical cancer (ACC) cell line NCI-H295R (AID 1963990); also: nearly all actives have a fitted effect of over 60% in size;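 as to activity change, negative = viability loss: 0% = DMSO only wells and -100% = full killing with cytotoxic reference compound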
Conditions: CellTiter-Glo ATP luminescence, 48 h; series mostly up to 46.1 µM; activity change, negative = viability loss: at the top concentration
Outline: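 Viability of NCI-H295R after 48 h of treatment (final up to 46 uM) measured through cellular ATP luminescence.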
Potency is read from the fitted curve at half-maximal effect.

| Structure (SMILES) | Potency | activity change, negative = viability loss |
| --- | --- | --- |
| CCNCCS(=O)(=O)NC[C@@]1(c2ccccc2)SC(NC(=O)C(C)(C)C)=NN1C(=O)C(C)(C)C | 316 nM (active) | – |
| CS(=O)(=O)c1ccc(-c2cnc(NCc3ccco3)n3cnnc23)cc1 | – | -7.63% (inactive) |
| O=C([C@@H](Cc1cccc(C(F)(F)F)c1)NS(=O)(=O)c1cc(F)c2c(c1)CCNC2)N1CCCC1 | – | -15.4% (inactive) |
| CC(=O)CC/C=C(\C)CC/C=C(\C)CC/C=C(\C)CCC=C(C)C | – | 22.3% (inactive) |
| Cc1ccc(O)c2ncccc12 | 20600 nM (active) | – |
| CN(C)N(C)C(=O)[C@@]1(Cc2ccccc2)CCCN(C(=O)[C@@H](Cc2c[nH]c3ccccc23)NC(=O)C(C)(C)N)C1 | – | 1.12% (inactive) |
| c1ccc2c(c1)CCCC2C1=NCCN1 (stereo not given) | – | -22.4% (inactive) |
| COc1cccc(-c2c(C)n(Cc3c(F)cccc3C(F)(F)F)c(=O)n(C[C@H](NCCCC(=O)O)c3ccccc3)c2=O)c1F | inactive | – |
| OC1CCC(Oc2cccc3cnc(Nc4ccc5nc[nH]c5c4)nc23)CC1 (stereo not given) | 2510 nM (active) | – |
| CC(=O)[C@@]1(O)CC[C@H]2[C@@H]3C[C@H](C)C4=CC(=O)CC[C@]4(C)[C@H]3CC[C@@]21C | – | -11.7% (inactive) |
| CC1=C(/C=C/C(C)=C/C=C/C(C)=C/C=C/C=C(C)/C=C/C=C(C)/C=C/C2=C(C)CCCC2(C)C)C(C)(C)CCC1 | – | -15.6% (inactive) |
| Cc1cc(O)cc(C)c1Cl | – | -18.2% (inactive) |
| Cc1ncc([N+](=O)[O-])n1CC(O)CCl (stereo not given) | – | -0.619% (inactive) |
| C=CC(=O)N1C[C@H](Nc2ncnc3[nH]ccc23)CC[C@@H]1C | – | -3.68% (inactive) |
| OC(CCN1CCCCC1)(c1ccccc1)c1ccccc1 | – | -7.12% (inactive) |

Source: PubChem BioAssay (NCATS)
